Mac1 fbg inh: inhibitors of human CD11b/CD18 binding to fibrinogen. AID 1497. hit rate 0.54% among 93,000. inhibition, % at 10 µM. K562 CD11b/CD18 adhesion to fibrinogen, ATPlite luminescence; Mn2+ added to activate the integrin. P05107+P11215;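 active means primary inhibition of 50% or more at 10 µM, then 40% or more on retest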
FAK inh: FAK (human) kinase inhibition | AID 727 | hit rate 0.84% among 97,000 | inhibition, %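 (tested at 7 µM)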 | Q05397 | biochemical FAK kinase activity assay; in the data active means inhibition above about 19%;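 further: 0% = DMSO and 100% = reference compound high control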
Target sequence (Q05397 whole entry, looked up): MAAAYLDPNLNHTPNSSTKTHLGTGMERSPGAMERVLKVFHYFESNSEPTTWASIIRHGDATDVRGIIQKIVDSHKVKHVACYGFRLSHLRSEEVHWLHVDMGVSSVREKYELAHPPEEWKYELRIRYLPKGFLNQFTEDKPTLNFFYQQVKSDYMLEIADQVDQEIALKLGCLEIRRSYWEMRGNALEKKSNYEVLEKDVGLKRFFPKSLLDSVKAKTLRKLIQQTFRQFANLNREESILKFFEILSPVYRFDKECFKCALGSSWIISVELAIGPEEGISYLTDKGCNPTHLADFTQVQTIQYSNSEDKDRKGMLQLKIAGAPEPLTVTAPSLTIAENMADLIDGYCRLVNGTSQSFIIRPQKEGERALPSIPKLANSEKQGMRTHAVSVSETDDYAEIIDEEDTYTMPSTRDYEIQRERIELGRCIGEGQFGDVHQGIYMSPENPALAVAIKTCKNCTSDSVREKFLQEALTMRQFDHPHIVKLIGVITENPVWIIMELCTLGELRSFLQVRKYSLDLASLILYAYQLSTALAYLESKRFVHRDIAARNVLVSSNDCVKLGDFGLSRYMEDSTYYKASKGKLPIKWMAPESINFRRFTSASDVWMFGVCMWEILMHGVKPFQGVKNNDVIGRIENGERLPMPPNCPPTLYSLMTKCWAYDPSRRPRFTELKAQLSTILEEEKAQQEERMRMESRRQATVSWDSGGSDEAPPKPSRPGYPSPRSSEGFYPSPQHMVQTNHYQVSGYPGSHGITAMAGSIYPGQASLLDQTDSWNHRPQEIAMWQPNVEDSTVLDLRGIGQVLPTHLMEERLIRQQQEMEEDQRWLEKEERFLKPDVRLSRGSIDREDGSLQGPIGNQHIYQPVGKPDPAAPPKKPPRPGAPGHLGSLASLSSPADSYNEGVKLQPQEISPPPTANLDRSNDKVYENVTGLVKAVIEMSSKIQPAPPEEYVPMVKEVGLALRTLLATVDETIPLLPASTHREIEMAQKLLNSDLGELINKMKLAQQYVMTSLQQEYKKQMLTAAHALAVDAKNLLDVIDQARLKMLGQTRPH
CD11b adhes enh: increases human CD11b/CD18 adhesion to fibrinogen | P05107+P11215 | hit rate 0.07% among 93,000 | K562 CD11b/CD18 adhesion to fibrinogen, ATPlite luminescence | activation, % at 10 µM;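 active means 10 µM primary screen giving 50% or more activity, confirmed by 40% or more on retest at that dose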
MRP reversal: compounds reversing MRP-mediated drug resistance. H69AR cells + 2 uM doxorubicin, CellTiter-Glo, 72 h. differential viability (reversal), % at 10 µM. hit rate 0.04% among 85,000. AID 602;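 active means viability drop by adding the cancer drug above about 55%, with treated viability meeting a 40% cutoff, limit read from the data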;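 further: viability without doxorubicin minus viability with 2 µM doxorubicin for each compound; larger differential means the compound sensitizes cells more to doxorubicin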
Phagocyt inh: macrophage phagocytosis inhibition; J774A.1 macrophage IgG-bead phagocytosis, imaging; inhibition, % at 5 µM; hit rate 0.07% among 110,000; AID 1029;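 active means inhibition above the mean of the plate negative controls plus 5 SD, cut at about 13% in these data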;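 further: phagocytic index as fraction of beads internalized from green versus red external bead signal; plate controls were DMSO negative control for no effect and cytochalasin-D positive control for full effect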
MRP1 act: activators of MRP-1; viability increase, % at 10 µM; H69AR cells + doxorubicin, viability rescue, CellTiter-Glo; hit rate 0.61% among 140,000; AID 799;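 active means viability gain under doxorubicin at or above a set limit, the compound median plus 3 SD, cut at about 4.7% in these data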;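 further: MRP-1 overexpressing cells given doxorubicin 25 µM after compound pretreatment; 18-22 h compound pretreatment then 72 h with doxorubicin before readout; 0% = doxorubicin-only wells and 100% = vehicle-treated cells without doxorubicin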
Active calls of the source: *; nt = no result shown; [ ] = dose if it differs, or a comment. Hits are enriched below; roughly 1.5% of the tested compounds scored in any of these assays.

SMILES	Mac1 fbg inh	FAK inh	CD11b adhes enh	MRP reversal	Phagocyt inh	MRP1 act
Cc1oc2c(O)c(O)ccc2c(=O)c1-c1cnn(-c2ccccc2)c1	14	2	3	nt	nt	4.9*
Cn1ncc(C#N)c1/N=C/N1CCCC1	-3	0	-4	10	-2	0
CC(=O)Nc1ccc(SCC(=O)c2cc(C)n(Cc3cccs3)c2C)cc1	9	0	-2	nt	0	-1
CCSc1nnc(-c2ccc(C)cc2)c2ccccc12	15	nt	2	nt	-6	5.6*
C=CC[n+]1c(-c2ccc(OCC)cc2)csc1NNC(=O)Nc1ccccc1	86*	-1	-8	3	0	1
COc1ccc(C(=O)N2CCN(S(=O)(=O)N3CCOCC3)CC2)cc1OC	-14	-1	0	-16	-1	-1
CCOc1ccc(OCC)c(-c2c(=O)n(OCc3ccc(C(C)(C)C)cc3)c3ccccc3[n+]2[O-])c1	nt	-1	nt	nt	nt	6.6*
O=C1NC(=O)/C(=C\c2ccc(Oc3ccc([N+](=O)[O-])cn3)cc2)S1	56	nt	-1	nt	0	-2
COc1cc(OC)cc(C(=O)Nc2nc3ccccc3[nH]2)c1	-7	0	-6	-11	0	-4
Cc1cc(=O)[nH]c(SCC(=O)Nc2nnc(CC(C)C)s2)n1	9	0	-5	7	1	0
COc1ccc(CCN(C(=O)c2cccc(F)c2)C2CC(=O)N(c3ccc(OC)cc3)C2=O)cc1 (centres undefined)	-12	0	4	nt	-1	0
CCCCCCCOc1ccc(-c2ccc(C#N)cn2)cc1	nt	nt	nt	nt	nt	5.1*
O=C(Nc1ccc(Cl)cc1C(=O)NCC1CCCO1)c1ccc(Cl)cc1Cl (centres undefined)	-5	nt	8	nt	-2	-1
CCc1nc2c(cnn2-c2ccc(F)cc2)c(=O)n1-c1ccc(N2CCC(C)CC2)cc1	76*	1	-4	-11	0	2
CC(=O)C(Sc1ccc2nnc(-c3ccc(F)cc3)n2n1)C(C)=O	0	0	-2	5	0	-2
O=C(NC(=S)Nc1nc(-c2ccccc2)cs1)c1cncc(Br)c1	nt	-2	nt	nt	nt	6.8*
COc1cccc(/C=N/N2C(=O)CSC2=S)c1O	nt	nt	nt	nt	-4	8.0*
CCC1(C)Cc2c(sc3nnn(CC(=O)Nc4ccccc4C)c(=O)c23)CO1 (centres undefined)	-5	0	4	nt	1	1
C=CCNC(=O)NC(=O)COC(=O)/C(C#N)=C/c1cc(C)n(CCC(C)C)c1C	nt	8	nt	2	nt	0
CC1=C/C(=N\OS(=O)(=O)c2ccccc2)C(C)=CC1=O	97*	-1	-9	nt	3	-2
Cc1cc(N2CCN(c3nc4ccccc4s3)CC2)n2ncnc2n1	74*	-1	-12	-20	nt	-2
CCOC(=O)c1[nH]c2ccc(Br)cc2c1NC(=O)CCN1CCC(C)CC1	-12	-1	4	1	0	-3
COc1cc(NCCCC(C)N)c2ncccc2c1 (centres undefined)	nt	26*	nt	-4	nt	-3
C=CCn1c(N)c(C(=O)NCc2ccco2)sc1=S	2	0	5	-7	0	-2
Cc1nc2sccn2c1-c1csc(NCc2ccccc2)n1	109*	10	-9	19	nt	-3
SMILES	Mac1 fbg inh	FAK inh	CD11b adhes enh	MRP reversal	Phagocyt inh	MRP1 act
Clc1ccc2nc(CN3CCCc4ccccc43)cn2c1	nt	5	nt	8	-1	-1
O=C(COc1ccc(Cl)cc1)N1CCN(S(=O)(=O)c2ccccc2)CC1	1	2	3	-9	-1	5.1*
O=C(NNC(=O)c1cccc(S(=O)(=O)N2CCN(c3ccccc3)CC2)c1)c1ccc(Cl)cc1	11	nt	52	nt	-5	10*
CC/C(=C\C1CCCCC1)C(NP(=O)(c1ccccc1)c1ccccc1)c1ccccc1 (centres undefined)	nt	nt	nt	nt	nt	-5
CN(c1ccc(C(=O)Nc2ccccc2C(F)(F)F)cc1)S(C)(=O)=O	-2	2	2	nt	54*	-1
Cc1ccccc1NC(=S)NNc1ncc(C(F)(F)F)cc1Cl	17	-2	0	nt	-1	-3
C=CCNc1nc2c(c(=O)n(C)c(=O)n2C)n1CCCCCC	68*	-5	-4	nt	0	-2
Cc1cc(OCC(=O)Nc2ccncc2)ccc1Br	77*	-1	-10	-7	0	1
COc1ccccc1-c1nc(C#N)c(N2CCc3ccccc3C2)o1	77	0	-4	12	-1	5.3*
Cc1cc(C)c(N=Cc2c(O)n(-c3nccs3)c(=O)c3ccccc23)c(C)c1	0	nt	14	nt	-9	7.5*
CC(=O)NN1C(=O)/C(=C\c2ccc(C)cc2)SC1=S	nt	-5	nt	nt	nt	11*
Cc1nnc(SCc2cc(=O)[nH]c(Nc3nc(C)c4ccccc4n3)n2)s1	nt	-1	nt	-13	nt	nt
COc1ccc2c(c1)CCc1sc(NC(=O)c3ccc(C)cc3)nc1-2	3	-9	0	6	1	4.9*
CCCc1ccc(Oc2cn[nH]c2-c2ccc(O)c(C)c2O)cc1	101*	nt	-11	-9	0	-3
CCc1cc(C(=O)Cc2ccc(F)cc2)c(O)cc1O	103*	nt	-6	-7	-6	0
O=C(C1Cc2ccccc2CN1S(=O)(=O)c1cccs1)N1CCCCCC1 (centres undefined)	-3	0	-2	nt	1	-3
Brc1ccc(CSc2ncn[nH]2)cc1	-9	-5	7	-3	0	4.9*
COc1ccc(C2C(C(=O)OCC(=O)NC(C)(C)C)CCC(=O)N2c2ccc(C)cc2)cc1OC (centres undefined)	-14	-2	0	nt	0	5.7*
CC1(C)CC(=O)C(/C=N/n2c(C(F)(F)F)nc3ccccc3c2=O)=C(O)C1	-21	-2	-4	-6	-1	0
O=C1NC(=O)/C(=C\c2ccccc2Oc2ccc(F)c(F)c2)S1	85*	-3	-8	nt	1	-2
COc1cc(C)c(Cl)cc1S(=O)(=O)NCc1ccncc1	84*	-1	-9	5	10	-2
C=C(CC)C(=O)c1ccc(OCC(=O)O)c(Cl)c1Cl	nt	nt	nt	-1	nt	-4
COc1cc(OC)cc(-c2nnc(SCC(=O)Nc3cc(C)on3)o2)c1	nt	-3	nt	64*	nt	nt
CCC(CC)NC(=O)CO/N=C/c1ccccc1OC(F)F	nt	nt	nt	nt	6	-1
O=C(NCC1CCCO1)C(c1cccs1)N(C(=O)c1ccc(CN2CCOCC2)o1)c1ccc(Cl)cc1 (centres undefined)	-1	nt	-1	nt	-6	-2
SMILES	Mac1 fbg inh	FAK inh	CD11b adhes enh	MRP reversal	Phagocyt inh	MRP1 act
c1ccc(-c2oc3ncnc(NCCCN4CCOCC4)c3c2-c2ccccc2)cc1	18	17	3	-5	0	-7
Cc1cccc(NC(=O)/C(=C\c2ccc([N+](=O)[O-])o2)NC(=O)c2ccc(Cl)cc2)c1	-15	nt	33	nt	nt	5.7*
CCOC(=O)c1oc2ccccc2c1NC(=O)c1ccc2c(c1)OCO2	-9	19	-2	-14	-2	1
COc1ccc(NC(=O)c2cccc(S(=O)(=O)Nc3ccc(Br)cc3)c2)cn1	103*	nt	-11	nt	-3	4
O=C(/C=C/Nc1cccc(O)c1)c1ccccc1	69*	nt	-2	1	1	-1
COc1ccc(C2C(C#N)=C(N)SC(N)=C2C#N)cc1OC	-32	1	-1	-1	1	0

High-throughput results: PubChem, several laboratories
